# In PubChem BioAssay (NCI):
# This is part of a sample that, as a whole, favours compounds with a hit. Of some 83,000 tested, about 20% had one in any assay.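 Single-dose data. Exposure time 48 hours. Values below 10 considered active.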 Activity calls are given as the source filed them.
# Tested on: MDA-MB-468 breast
# Experiment: NCI-60 one-dose screen, 48 h (100 = growth as untreated, 0 = no growth, -100 = all killed)
# Conditions: 10 µM unless noted
row,SMILES,growth
1,CC(=O)Nc1cc2c3c(cccc3c1)-c1ccccc1-2,108% (inactive)
2,CC1=NN(c2cccc(S(N)(=O)=O)c2)C(=O)C1,95.6% (inactive)
3,C1C[S+]2CC[S+]1CC2,101% (inactive)
4,CC1=C(C)C(=O)OC([C@](C)(O)[C@]2(O)CC[C@@]3(O)[C@@H]4C[C@H]5O[C@]56CC=CC(=O)[C@]6(C)[C@H]4CC[C@]23COC(=O)c2ccc(C)o2)C1 (some centres undefined),-55.6% (active)
